Screen size: about 65,000 compounds; about 2,100 (3.2%) showed an effect of 50% or more. The median lay at about -52%. The sample holds strong results, similar compounds and a random draw of the others, so the mix is not that of the screen.

This assay has as its system Plasmodium falciparum. As to the kind of experiment: Screen against P. falciparum Asexual Blood Stage (ABS), at 5uM. It counts as functional, Dd2. As to conditions: tested at 5 uM.
On to `Cc1cccc(C)c1OC1CCN(Cc2ccn(C)c(=O)c2)CC1`, for which the INHIBITION was -30.1%.
To `O=C1N[C@@H]2CCN(C(=O)C3CCCC3)[C@@H]2C(=O)N1c1ccc(F)cc1` belongs 56.1%; to `Cc1nn(C)c2c(=O)n(C(C)C)c(NCCc3ccccc3)nc12`, 13.9%.
To `CCOCC(O)CN1CCN(C(=O)c2ccc(N(C)C)nc2)CC1` (configuration not stated) belongs -72.5%; to `CC(C)c1nn(C)c(Cl)c1CNCc1cccnc1N(C)C`, -8.45%; to `C[C@@H]1CN(C(=O)c2nc3ccc(Cl)cn3c2-c2ncc[nH]2)C[C@H](C)O1`, 49.4%.
The result for `COCC(=O)Nc1ccc(-c2noc([C@@H]3CCCN3C)n2)cn1` reads -28.7%; that for `CCn1c(=O)c2sccc2n(CC(=O)Nc2cccc(Cl)c2)c1=O`, -40%; that for `Cc1cccn2cc(CNCc3cccc4c3OCCCO4)nc12`, 53.7%.
With `Fc1cccc(CN2CCOC3(COCCN(CC4CC4)C3)C2)c1` (configuration not stated), the INHIBITION is 63.4%.
To `CCCc1ccc(C(=O)N2Cc3c(Cn4ccnc4)nn(C)c3C2)cc1` belongs -64.1%; to `Cc1ccsc1CN(CCN(C)C)C(=O)c1ccccc1C#N`, 60.9%; to `Cc1n[nH]cc1CNC1CCN(c2ccccc2)CC1`, -20.1%.
For the compound `Cn1cc(N2CCC3(CCCN(Cc4ccc(F)cc4)C3)C2=O)cn1` (configuration not stated), the INHIBITION is -69.1%.
The result for `CSc1nccc(N2CCC(NCc3nc(C)cc(C)n3)CC2)n1` reads -119%; that for `CNC(=O)CN1CCOCC12CCN(C(=O)c1ccc(C)cc1)CC2`, -78%.
Turning to `O=C(NCCn1ccnc1)N1CCCC1c1ccncc1` (configuration not stated), the INHIBITION is -10%.
The result for `Clc1cc(CN2CCCC2Cn2cncn2)c2ncccc2c1` (configuration not stated) reads 2.88%; that for `O=C(c1ccc(F)cc1)N1CCN2C[C@H](OCc3cccnc3)C[C@H]2C1`, 1.13%.
To `N#Cc1cc(C#N)c(SCCC(=O)Nc2ccc(F)cc2)nc1N` belongs 13.7%.
To `CCOC1CCC2(CCN(C(=O)c3csnn3)CC2)c2ccccc21` (configuration not stated) belongs -79.6%; to `CCNC(=O)NC(=O)C(C)N(C)CCOc1ccccc1C` (configuration not stated), -80.5%; to `CN(C)CCNc1ncccc1CNC(=O)Nc1cc(F)cc(F)c1`, 55%.
As for `CC1(C(=O)NCCc2ccc(F)cc2)CCOCC1`, the INHIBITION was -16.2%.
To `Fc1ccc(CN2CCCC(Cn3cncn3)C2)c2ncccc12` (configuration not stated) belongs -1.08%; to `CCN1CCN(S(=O)(=O)c2cc(C)c(Cl)cc2Cl)CC1`, 64.3%.
The result for `CCN(CC)CCNc1ncc(-c2cc(C)no2)c(-c2ccoc2C)n1` reads 61.9%.
To `O=C([C@H]1CCCO1)N1CCC2(CCCN(CCOc3ccccc3)C2)C1` (some centres not stated) belongs -41%.
Take `CCCS(=O)(=O)N1CCC2(CC1)CN(CC1CCOC1)c1ccccc12` (configuration not stated): the INHIBITION is reported as 50.8%.
To `c1cc(-c2cnccn2)cc(-c2ccn(CCCN3CCCCC3)n2)c1` belongs 21.9%.
To `CCc1nn(-c2cc(Oc3cc(C)ccc3C)ncn2)c(N)c1C#N` belongs -64%; to `CC(C)c1cc(C(=O)NCCN2CCOCC2)nc(N2CCCC2)n1`, -70.3%; to `CN(C)S(=O)(=O)N1CC[C@]2(O)CCN(Cc3cccc(F)c3)C[C@@H]2C1`, 20.7%.
To `Cc1noc(CNC(=O)C2CSCCC(=O)N2)n1` (configuration not stated) belongs -164%; to `Fc1ccc(Nc2ccc(C3CCN(Cc4ncc[nH]4)CC3)nc2)nc1`, 63.1%; to `O=c1occ(CN2CCCCCC2)c(O)c1CN1CCOCC1`, -36%.
`Cc1cc(=O)n2nc(-c3cccs3)nc2n1CC(=O)NC(C)C`: the INHIBITION is recorded as -10.8%.
For `O=C(c1cccs1)N1CCCC2(COCCN(c3cccnc3)C2)C1` (configuration not stated), the INHIBITION is given as 4.74%.
On to `CCc1nnc2n1CCN(Cc1ccc3c(c1)OCCO3)C2`, for which the INHIBITION is listed as -83%.
To `c1ccc(CN2CCc3c(COCC4CC4)cncc3C2)nc1` belongs 59.3%; to `CC(C)NC(=O)C1CN(Cc2ccc(F)cc2)CC12CCOCC2` (configuration not stated), -23.5%; to `CCc1nnc2n1CCN(CC(=O)N1CCc3ccccc3C1)C2`, -13.9%.
The result for `CCCNC(=O)c1cc(-c2cnc(N3CCCC3)nc2)cn1C` reads -151%; that for `Cc1cc(C)cc(CNC(C)c2c(C)nn(C)c2C)c1` (configuration not stated), 49.4%; that for `CC(C)COCCC(=O)NCc1cn2cc(Br)ccc2n1`, -27.3%.
To `Cc1ccc(-c2cc(C(=O)NCCCc3csc(N)n3)[nH]n2)o1` belongs 22%; to `CCOc1ncnc2c1CCN(C(=O)NCc1cccnc1)CC2`, -58.1%; to `CC(C)CN1C[C@@H]2CN(S(=O)(=O)c3cccs3)C[C@@H]2C1=O`, -43.6%.
As to `CCn1nccc1CN(C)C(=O)Cn1nc(C)cc1C`, the INHIBITION came to -52.5%.
For `O=c1n(CCNc2cccc3ccccc23)nc2ccccn12`, the INHIBITION came out at -149%.
On to `Cc1cccnc1CNC[C@H]1Cn2cc(-c3ccccc3)nc2CO1`, for which the INHIBITION turned out to be 30.8%.
`O=C(c1cccc(-n2cccn2)c1)N1CCCOC(Cn2cccn2)C1` (configuration not stated): the INHIBITION is on record as -33.9%.

The values above are taken from ChEMBL document CHEMBL4513216, “Probing the Open Global Health Chemical Diversity Library for Multistage-Active Starting Points for Next-Generation Antimalarials” (ACS Infect Dis, 2020).
